Data on eleven molecules can be found in PubChem BioAssay AID720597 (Broad Institute, 2013).

Molecules are shown by their SMILES. Potency and affinity values are given separately. Unmarked numbers belong to inactive results.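 How the source made its calls: active means fitted half-maximal dose no more than twice the top valid tested dose, for compounds that lower signal; inconclusive means fit invalid, or curve flat with activity between -70 and -30; inactive means potency past limit, curve flat within ±30, or signal increasing.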

Sequence of NAD-dependent protein deacylase sirtuin-5, mitochondrial (Homo sapiens) (Q9NXA8 whole entry, looked up): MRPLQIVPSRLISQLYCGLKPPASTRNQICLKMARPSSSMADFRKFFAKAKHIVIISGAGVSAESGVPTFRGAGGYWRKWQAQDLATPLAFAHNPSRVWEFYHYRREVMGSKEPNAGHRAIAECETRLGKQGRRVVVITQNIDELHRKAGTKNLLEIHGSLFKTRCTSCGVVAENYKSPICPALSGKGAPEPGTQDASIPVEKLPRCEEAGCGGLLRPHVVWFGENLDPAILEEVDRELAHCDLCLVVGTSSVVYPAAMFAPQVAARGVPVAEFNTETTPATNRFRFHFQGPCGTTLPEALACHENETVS

This test has as its target NAD-dependent protein deacylase sirtuin-5, mitochondrial (Homo sapiens) (UniProt Q9NXA8). As to the kind of experiment: SIRT5 deacylase inhibitors, dose response, biochemical, fluorescence imaging, cherry-pick, set 6 (AID 720597).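 Further: lower AMC signal can also come from blocking the trypsin step; 0% = median of neutral control wells and -100% = median of positive control wells.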 Conditions: Purified SirT5, succinyl-peptide-AMC/trypsin fluorescence; series mostly up to 15 µM; activity change, negative = inhibition: at the top concentration.
Take `C[C@H](CO)N1C[C@H](C)[C@H](CN(C)Cc2ccccc2)Oc2cc(/C=C/c3ccccc3)ccc2S1(=O)=O`: the “activity change, negative = inhibition” value is -19.4%.

For the molecule `C[C@@H]1CN([C@@H](C)CO)C(=O)c2cc(-c3cccnc3)cnc2O[C@H]1CN(C)C(=O)Nc1ccc2c(c1)OCO2`, the “activity change, negative = inhibition” value is 19.3%.

Regarding `C[C@H]1CN([C@@H](C)CO)S(=O)(=O)c2ccc(/C=C/c3ccccc3)cc2O[C@@H]1CN(C)Cc1ccccc1`, the “activity change, negative = inhibition” value was 28.7%.

With `C[C@@H]1CCCCO[C@H](CN(C)Cc2ccc(C(F)(F)F)cc2)[C@@H](C)CN([C@@H](C)CO)C(=O)c2cc(NS(=O)(=O)c3ccc(F)cc3)ccc2O1`, the “activity change, negative = inhibition” value was -12.9%.

On to `C[C@@H]1CCCCO[C@@H](CN(C)Cc2ccc(C(F)(F)F)cc2)[C@H](C)CN([C@@H](C)CO)C(=O)c2cc(NS(=O)(=O)c3ccc(F)cc3)ccc2O1`, for which the “activity change, negative = inhibition” value was -8.51%.

Turning to `C[C@@H]1CCCCO[C@H](CN(C)C(=O)Nc2ccc(C(F)(F)F)cc2)[C@H](C)CN([C@H](C)CO)C(=O)c2cc(NS(=O)(=O)c3ccc(Cl)cc3)ccc2O1`, the “activity change, negative = inhibition” value is -24.1%.

Regarding `CN1c2ccc(-c3ccccc3)cc2[C@H]2[C@H](CCN2C(=O)Cc2ccccn2)[C@H]1CO`, the “activity change, negative = inhibition” value was -17.4%.

As to `CN(C)C(=O)c1ccc(-c2ccc([C@H]3[C@H](CO)N4CCCCN(CCC(F)(F)F)C[C@@H]34)cc2)cc1`, the “activity change, negative = inhibition” value was -22.6%.

For `O=C(NC1CCCC1)N[C@@H]1CC[C@H](CC(=O)N2CCOCC2)O[C@H]1CO`, the “activity change, negative = inhibition” value was 8.82%.

On to `C[C@@H](O)C#Cc1ccc([C@@H]2[C@H]3CN(C(=O)c4cccc(F)c4)CCCCN3[C@H]2CO)cc1`, for which the “activity change, negative = inhibition” value is -5.1%.

`C[C@H]1CCCCO[C@H](CN(C)Cc2ccc(C(F)(F)F)cc2)[C@@H](C)CN([C@@H](C)CO)C(=O)c2cc(NS(=O)(=O)c3ccccc3)ccc2O1`: the “activity change, negative = inhibition” value is 0.872%.
